# Data taken from PubChem BioAssay (NCI).
# This is part of a sample that, as a whole, favours compounds with a hit. Of some 83,000 tested, about 20% had one in any assay.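 Method: cells in 96-well plates; compound added at one concentration; 48 h incubation; percent growth measured; values under 10 scored active.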 A number with no mark means an inactive call. Active and inactive are the calls of the source.
# How the values were obtained:
# Test in all cases: NCI-60 one-dose screen, 48 h (100 = growth as untreated, 0 = no growth, -100 = all killed)
# Settings in all cases: 10 µM unless noted
# [1] = test system: HCT-15 colon
# [2] = test system: HT29 colon
# [3] = test system: SNB-75 CNS
# [4] = test system: SNB-19 CNS
# [5] = test system: U251 CNS
# [6] = test system: PC-3 prostate
# [7] = test system: UACC-62 melanoma
# [8] = test system: LOX IMVI melanoma
# [9] = test system: SK-MEL-28 melanoma
# [10] = test system: SK-MEL-5 melanoma
Structure (SMILES),growth [1],growth [2],growth [3],growth [4],growth [5],growth [6],growth [7],growth [8],growth [9],growth [10]
OCC(O)C(O)CC1SCCS1 (stereo not given),104%,101%,94.7%,94.8%,99.9%,102%,97.7%,91.8%,110%,–
CN1NC(c2ccccc2)NN(C)C1=O,96.6%,107%,77.8%,97.2%,–,88.6%,91.6%,92.5%,107%,97.8%
Br/C(=N\Nc1nn[nH]n1)c1ccccc1,96.6%,110%,80.8%,–,99.6%,96.1%,101%,86.3%,109%,102%
OCCN1CCCN(CCCN2c3ccccc3Sc3ccc(C(F)(F)F)cc32)CC1,61.6%,8.24% (active),50.4%,–,33.6%,57.2%,-46.3% (active),49%,–,36.3%
